# ± gives the standard deviation of the averaged measurements.
# Legend:
# Test in all cases: promoter activity interaction Z-score (Lux/OD deviation from empty-vector control); higher = stronger promoter induction by the compound
# [1] = tested on: E. coli BW25113 acrABp lux reporter
# How it was run: (§1)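 Wild-type E. coli BW25113 and three single-gene deletion strains, each carrying a low-copy luxCDABE promoter reporter, were grown at 37°C in 40 µl LB Lennox per well of a 384-well plate. Every compound was applied at four 1:2 dilutions in biological duplicates, and OD600 and luminescence were read every 30 min for 12 h. Integration covered 0–8 h for wild type and 1–9 h for deletion strains, and wells under 10% of the median growth value were removed. Scores are Z-transformed residuals of growth-normalised luminescence fitted against a control.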
# [2] = tested on: E. coli BW25113 micFp lux reporter
# How it was run: as §1
# [3] = tested on: E. coli BW25113 ompFp lux reporter
# How it was run: as §1
# [4] = tested on: E. coli BW25113 robp lux reporter
# How it was run: as §1
# [5] = tested on: E. coli BW25113 soxSp lux reporter
# How it was run: as §1
# [6] = tested on: E. coli BW25113 tolCp lux reporter
# How it was run: as §1
# [7] = 0.048 µg/ml, genetic background: wild type
# [8] = 0.048 µg/ml, genetic background: ΔmarA
# [9] = 0.048 µg/ml, genetic background: Δrob
# [10] = 0.048 µg/ml, genetic background: ΔsoxS
# [11] = 0.1 µg/ml, genetic background: wild type
# [12] = 0.1 µg/ml, genetic background: ΔmarA
# [13] = 0.1 µg/ml, genetic background: Δrob
# [14] = 0.1 µg/ml, genetic background: ΔsoxS
# [15] = 0.19 µg/ml, genetic background: wild type
# [16] = 0.19 µg/ml, genetic background: ΔmarA
# [17] = 0.19 µg/ml, genetic background: Δrob
# [18] = 0.19 µg/ml, genetic background: ΔsoxS
# [19] = 0.38 µg/ml, genetic background: wild type
# [20] = 0.38 µg/ml, genetic background: ΔsoxS
structure (smiles),measurement,setting,value
CCC(C)CCCC(=O)N[C@@H](CCN)C(=O)N[C@H](C(=O)N[C@@H](CCN)C(=O)N[C@H]1CCNC(=O)[C@H]([C@@H](C)O)NC(=O)[C@H](CCN)NC(=O)[C@H](CCN)NC(=O)[C@H](CC(C)C)NC(=O)[C@@H](CC(C)C)NC(=O)[C@H](CCN)NC1=O)[C@@H](C)O (stereo partly drawn) [Colistin],promoter activity interaction Z-score,[1]; [7],0.00962 ± 0.11
same,promoter activity interaction Z-score,[1]; [8],-0.167 ± 0.31
same,promoter activity interaction Z-score,[1]; [9],0.139 ± 0.096
same,promoter activity interaction Z-score,[1]; [10],0.0289 ± 0.14
same,promoter activity interaction Z-score,[1]; [11],0.308 ± 0.22
same,promoter activity interaction Z-score,[1]; [12],0.524 ± 0.34
same,promoter activity interaction Z-score,[1]; [13],0.0214 ± 0.021
same,promoter activity interaction Z-score,[1]; [14],-0.00861 ± 0.23
same,promoter activity interaction Z-score,[1]; [15],0.246 ± 0.16
same,promoter activity interaction Z-score,[1]; [16],-0.482 ± 0.29
same,promoter activity interaction Z-score,[1]; [17],0.192 ± 0.051
same,promoter activity interaction Z-score,[1]; [18],-0.0737 ± 0.12
same,promoter activity interaction Z-score,[1]; [19],0.607 ± 0.1
same,promoter activity interaction Z-score,[1]; [20],2.31 ± 2.5
same,promoter activity interaction Z-score,[2]; [7],-0.359 ± 0.049
same,promoter activity interaction Z-score,[2]; [8],0.0434 ± 0.083
same,promoter activity interaction Z-score,[2]; [9],0.0506 ± 0.077
same,promoter activity interaction Z-score,[2]; [10],-0.14 ± 0.12
same,promoter activity interaction Z-score,[2]; [11],-0.48 ± 0.39
same,promoter activity interaction Z-score,[2]; [12],-0.0509 ± 0.014
same,promoter activity interaction Z-score,[2]; [13],0.0439 ± 0.063
same,promoter activity interaction Z-score,[2]; [14],-0.113 ± 0.06
same,promoter activity interaction Z-score,[2]; [15],-0.562 ± 0.18
same,promoter activity interaction Z-score,[2]; [16],-0.217 ± 0.25
same,promoter activity interaction Z-score,[2]; [17],-0.229 ± 0.24
same,promoter activity interaction Z-score,[2]; [18],-0.514 ± 0.082
same,promoter activity interaction Z-score,[2]; [19],-0.607 ± 0.2
same,promoter activity interaction Z-score,[3]; [7],-0.346 ± 0.26
same,promoter activity interaction Z-score,[3]; [8],-0.0916 ± 0.57
same,promoter activity interaction Z-score,[3]; [9],-0.0368 ± 0.43
same,promoter activity interaction Z-score,[3]; [10],0.093 ± 0.28
same,promoter activity interaction Z-score,[3]; [11],-0.267 ± 0.43
same,promoter activity interaction Z-score,[3]; [12],0.449 ± 0.06
same,promoter activity interaction Z-score,[3]; [13],0.19 ± 0.37
same,promoter activity interaction Z-score,[3]; [14],0.15 ± 0.24
same,promoter activity interaction Z-score,[3]; [15],0.073 ± 0.018
same,promoter activity interaction Z-score,[3]; [16],0.452 ± 0.48
same,promoter activity interaction Z-score,[3]; [17],-0.296 ± 0.74
same,promoter activity interaction Z-score,[3]; [18],-0.0443 ± 0.14
same,promoter activity interaction Z-score,[3]; [19],0.0453 ± 0.83
same,promoter activity interaction Z-score,[3]; [20],1.11
same,promoter activity interaction Z-score,[4]; [7],0.161 ± 0.5
same,promoter activity interaction Z-score,[4]; [8],-0.748 ± 0.18
same,promoter activity interaction Z-score,[4]; [9],0.308 ± 0.074
same,promoter activity interaction Z-score,[4]; [10],0.602 ± 0.38
same,promoter activity interaction Z-score,[4]; [11],0.156 ± 0.63
same,promoter activity interaction Z-score,[4]; [12],-0.00162 ± 0.4
same,promoter activity interaction Z-score,[4]; [13],-0.329 ± 0.5
same,promoter activity interaction Z-score,[4]; [14],1.13 ± 0.73
same,promoter activity interaction Z-score,[4]; [15],0.641 ± 1.4
same,promoter activity interaction Z-score,[4]; [16],-0.0677 ± 0.0062
same,promoter activity interaction Z-score,[4]; [17],-0.869 ± 0.76
same,promoter activity interaction Z-score,[4]; [18],-0.113 ± 0.049
same,promoter activity interaction Z-score,[4]; [19],-1.15 ± 0.17
same,promoter activity interaction Z-score,[4]; [20],-1.35 ± 0.85
same,promoter activity interaction Z-score,[5]; [7],-0.0522 ± 0.2
same,promoter activity interaction Z-score,[5]; [8],0.182 ± 0.078
same,promoter activity interaction Z-score,[5]; [9],0.268 ± 0.048
same,promoter activity interaction Z-score,[5]; [10],0.235 ± 0.097
same,promoter activity interaction Z-score,[5]; [11],-0.219 ± 0.34
same,promoter activity interaction Z-score,[5]; [12],0.306 ± 0.074
same,promoter activity interaction Z-score,[5]; [13],0.144 ± 0.06
same,promoter activity interaction Z-score,[5]; [14],0.368 ± 0.28
same,promoter activity interaction Z-score,[5]; [15],-0.09 ± 0.072
same,promoter activity interaction Z-score,[5]; [16],0.135 ± 0.0049
same,promoter activity interaction Z-score,[5]; [17],-0.469 ± 0.47
same,promoter activity interaction Z-score,[5]; [18],0.108 ± 0.33
same,promoter activity interaction Z-score,[5]; [19],-0.417 ± 0.57
same,promoter activity interaction Z-score,[5]; [20],-0.517
same,promoter activity interaction Z-score,[6]; [7],-0.508 ± 0.048
same,promoter activity interaction Z-score,[6]; [8],-0.536 ± 0.12
same,promoter activity interaction Z-score,[6]; [9],0.211 ± 0.004
same,promoter activity interaction Z-score,[6]; [10],0.982 ± 0.44
same,promoter activity interaction Z-score,[6]; [11],-0.675 ± 0.32
same,promoter activity interaction Z-score,[6]; [12],0.378 ± 0.075
same,promoter activity interaction Z-score,[6]; [13],-0.935 ± 0.56
same,promoter activity interaction Z-score,[6]; [14],0.791 ± 0.7
same,promoter activity interaction Z-score,[6]; [15],-0.155 ± 0.13
same,promoter activity interaction Z-score,[6]; [16],-1.61 ± 0.11
same,promoter activity interaction Z-score,[6]; [17],-0.925 ± 0.63
same,promoter activity interaction Z-score,[6]; [18],-0.699 ± 0.78
same,promoter activity interaction Z-score,[6]; [19],-0.255 ± 0.42
same,promoter activity interaction Z-score,[6]; [20],-0.469 ± 0.66
